# In PubChem BioAssay (NCI):
# Compounds without any hit were thinned out: in the full panel of roughly 83,000, 20% have a hit.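 48-hour exposure, single concentration, 96-well plates; percent growth endpoint where 0 means no net growth. Active: below 10.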 Calls of active or inactive are those of the source.
# Test system: SF-295 CNS
# Assay: NCI-60 one-dose screen, 48 h (100 = growth as untreated, 0 = no growth, -100 = all killed)
# Conditions: 10 µM unless noted
row,Compound,growth
1,COc1cc(C(=O)n2nc(N3CCN(C)CC3)c3cc(N)ccc32)cc(OC)c1OC,4.42% (active)
2,O=C1N[C@@H]2NC(=[N+]3CCOCC3)N[C@@H]2N1,99.9% (inactive)
3,N#Cc1c(N)nnn1Cc1cc(=O)oc2c1ccc1ccccc12,109% (inactive)
4,COc1cc(OC)cc(C2=C3CC[C@@H]4[C@H](CC[C@]5(C)C(=O)CC[C@@H]45)C3=CC3C(O)c4cccnc4N4C(=O)COC234)c1 (stereo not given in full),97.6% (inactive)
5,C=C(C)[C@@H]1CC[C@]2(C(=O)N3CCN(C)CC3)CC[C@]3(C)[C@H](CC[C@@H]4[C@@]5(C)CC(=C/c6ccncc6)/C(=N/O)C(C)(C)[C@@H]5CC[C@]43C)[C@@H]12,91.6% (inactive)
6,CN1CCN(Cc2ccc3c(NNC(=O)c4ccccc4)nc4cc(F)ccc4n23)CC1,16.2% (inactive)
7,CCOC(=O)c1c2c(n3ccc(C)cc13)C(=O)c1ccccc1C2=O,98.5% (inactive)
8,CCCC(=O)NC(c1ccc2c(c1)OCO2)c1ccc2cccnc2c1O (stereo not given),13.9% (inactive)
9,Cc1nc2sc(C(=O)Nc3ccccc3)c(N)c2cc1C(=O)c1ccccc1,-9.52% (active)
10,COC(=O)c1ccc2c(c1)C(=O)c1c-2n(CCCN)c(=O)c2cc([N+](=O)[O-])ccc12,-77.4% (active)
11,CO[C@]12C=C/C(=C(/C(=O)OCc3cccnc3)C(=O)CCCCCCCC[C@@]3(OC)C=C/C(=C(/C(=O)OCc4cccnc4)C(=O)CCCCCCCC1)O3)O2,-0.607% (active)
12,Brc1c2c(c(Br)c3ccccc13)CCCC2,101% (inactive)
13,Cc1cc2c([nH]1)CSc1cc(S(=O)(=O)c3ccccc3)c(=O)[nH]c1-2,11% [100 µM] (inactive)
14,CC1=C(Nc2ccc(N3CCN(C)CC3)cc2)C(=O)c2cncnc2C1=O,103% (inactive)
15,CCCCCCC1(C)NCCO1 (stereo not given),102% (inactive)
16,C#CCOc1cccc(Nc2ncnc3ccc(NC(=O)CCl)cc23)c1,-67.7% (active)
17,COc1ccc(C(=O)C2C(c3ccc(OC)cc3)CN(C)C23C(=O)Nc2ccccc23)cc1 (stereo not given),90.6% (inactive)
18,CCN(CC)CCNC(=O)c1cn2ncnc(Oc3ccc(NC(=O)Nc4ccc(Cl)c(C(F)(F)F)c4)c(F)c3)c2c1C,-52.8% (active)

row,Compound,growth
1,CC(=O)OCc1nc(C#N)c(N(C)C)o1,108% (inactive)
2,CN[C@]12CC3(C=CC(=O)C=C3)O[C@@]1(Cc1ccc(OC)cc1)N(C)C(=O)N2,103% (inactive)
3,C=C(CNCCc1ccc(O)cc1)[C@@H]1CC[C@]2(CO)CC[C@]3(C)[C@H](CC[C@@H]4[C@@]5(C)CCC(NCCO)C(C)(C)[C@@H]5CC[C@]43C)[C@@H]12 (stereo not given in full),-80.8% (active)
4,O=C1/C(=C\c2cn(-c3ccccc3)nc2-c2ccc(-c3cccs3)cc2)CCc2ccccc21,54.8% (inactive)
5,Cc1ccc(-c2nn(-c3ccccc3)cc2C=C2C(=O)ON=C2C(C)C)cc1,96.8% (inactive)
6,CC/C(=C(/c1ccc(Cl)cc1)c1ccc(OCCN2CCCC2)cc1)c1ccc(OC)cc1,66% (inactive)
7,Cc1c(-c2nc3ccc(F)cc3c(=O)[nH]2)c2ccccc2n1C,15.1% (inactive)
8,COC1=CC(c2ccc[nH]2)=N/C1=C\c1[nH]c(C)c(C(=O)OCc2ccccc2)c1C,-79.3% (active)
9,COc1ccc(C/C(C)=C(/c2ccc(OCCN3CCCCC3)cc2)c2ccc(OC(=O)NCc3ccccc3)cc2)cc1,-94.8% (active)
10,CC(C)N1CN2C(=S)NC3C2N(C1)C(=S)N3C (stereo not given),98% (inactive)
11,CCCCN[C@H]1CC[C@@]2(C)[C@@H](CC[C@@]3(C)[C@H]2[C@H](O)C[C@H]2/C(=C(\CCC=C(C)C)C(=O)OC)[C@@H](OC(C)=O)C[C@@]23C)[C@@H]1C,99% (inactive)
12,O=[N+]([O-])c1ccc(-c2nc(N3CCOCC3)c3c4c(sc3n2)CCCC4)cc1,87.4% (inactive)
13,COc1cc(N2C(=O)[C@H](O)C2c2ccc(SC)cc2)cc(OC)c1OC (stereo not given in full),10.1% (inactive)
14,C#Cc1ccc(NC(=O)c2ccc(/C=C/C(=O)c3nccn3C)cc2)cc1,-91.2% (active)
15,Cc1nnc(NC(=O)c2nc(S(=O)(=O)Cc3ccc(F)cc3)ncc2Cl)s1,99.5% (inactive)
16,Cc1ccccc1/C=C1\CN(C(=O)OC(C)(C)C)C/C(=C\c2ccccc2C)C1=O,24.6% (inactive)
17,C[C@]12C=CC(=O)C=C1CCC1C2[C@@H](O)C[C@@]2(C)C1CC[C@]2(O)C(=O)COC(=O)CCC(=O)O (stereo not given in full),116% (inactive)
